Measurements reported in PubChem BioAssay.
“And” between values parts separate entries of the source, which are not always exact repeats. Identical values can stand only once. The source made the active and inactive calls.

Columns and labels:
[1] = tested on: PRMT1 (protein arginine N-methyltransferase 1); assay: PRMT1 binders on small-molecule microarrays, primary screen, biochemical, small-molecule microarray, 635 nm fluorescence (AID 1088); details: small-molecule microarray binding, higher = more signal;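 note: binding of Prmt1 protein to compounds spotted on small-molecule microarray slides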
[2] = yeast growth modulation, basal conditions, primary screen, YJM789 clinical isolate, OD600, 24 h (AID 1089);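 note: growth of clinical yeast isolate S. cerevisiae YJM 789 seeded 1000 cells per well; test concentration not given here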; details: S. cerevisiae YJM789 growth, higher = more signal, called active from +8 up or from −8 down
[3] = fission yeast growth modulation, primary screen, strain 972, OD600, 24 h, no modulator (AID 1090);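 note: basal condition with compound alone and no growth modifier present; test concentration not given here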; details: S. pombe 972 growth, higher = more signal, called active from +8 up or from −8 down
[4] = S. cerevisiae growth modulation with rapamycin, primary screen, strain BY4716, OD600, 96 h (AID 1091); details: higher = more signal, called active from +8 up or from −8 down; note: test concentration not given here
[5] = molecular target: Torsin-1A-interacting protein 2 (Homo sapiens) (UniProt Q8NFQ8); assay: LULL1 binders on small-molecule microarray, primary screen, cell lysate, human LULL1 lysate, 635/667 nm fluorescence (AID 1092); details: hLULL1 lysate binding, 635 nm fluorescence, higher = more signal;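 note: probe is lysate of COS7 cells overexpressing human LULL1; score merges per-feature 667 nm fluorescence with signal-to-noise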
[6] = E. coli growth modulation, two-sided OD650, primary screen, E. coli filamentation project, strain DRC41, 24 h (AID 1093); details: OD650, 24 h, higher = more signal, called active from +8 up or from −8 down;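 note: MC1000 strain lacking acrAB efflux and sulA so SOS filamentation is blocked; test concentration not given here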
[7] = small-molecule microarray binders of probe aLefty2, primary screen, biochemical, biotinylated probe, 635/667 nm fluorescence (AID 1094); details: higher = more signal;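 note: score merges spot fluorescence near 667 nm with spot signal-to-noise ratio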
[8] = tested on: Noggin (protein binding on small-molecule microarray); assay: Noggin binders on small-molecule microarray, primary screen, biochemical, 635/667 nm fluorescence (AID 1095); details: 635 nm fluorescence, higher = more signal;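 note: score merges 667 nm feature fluorescence with signal to noise over triplicate slides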
[9] = molecular target: Neurogenic locus notch homolog protein 3 (Homo sapiens) (UniProt Q9UM47); assay: NOTCH3 binders on small-molecule microarray, primary screen, biochemical, 635/667 nm fluorescence (AID 1096); details: NOTCH3 binding, 635 nm fluorescence, higher = more signal
[10] = small-molecule microarray binders of probe aEGFR, primary screen, biochemical, biotinylated probe, 635/667 nm fluorescence (AID 1097); details: higher = more signal;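 note: probe is a biotinylated anti-EGFR antibody binding compounds printed on slides; score combines fluorescence near 667 nm and signal to noise of each spot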
[11] = tested on: Plasmodium falciparum Sir2 (PF13_0152, Sir2A); assay: pfSir2 binders on small-molecule microarrays, primary screen, biochemical, small-molecule microarray, 635 nm fluorescence (AID 1098); details: small-molecule microarray binding, fluorescence 635 nm; higher = more signal;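 note: score merges spot fluorescence intensity with its signal-to-noise ratio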
[12] = small-molecule microarray binders of probe aDKK1, primary screen, biochemical, biotinylated probe, 635/667 nm fluorescence (AID 1099); details: higher = more signal;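 note: score merges 667nm spot fluorescence with signal to noise across triplicate slides; reference of the scale not given here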
[13] = small-molecule microarray binders of probe aCHRDL2, primary screen, biochemical, biotinylated probe, 635/667 nm fluorescence (AID 1100); details: higher = more signal
[14] = splicing luciferase reporter signal modulators, primary screen, spliceosome inhibition project, cell-based, HEK293, splice +/- reporter (AID 1101); details: luminescence, 24 h, higher = more signal, called active from +8 up or from −8 down;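 note: HEK293 cells carrying a splicing-competent luciferase reporter gene; test concentration not given here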
[15] = molecular target: Fibroblast growth factor 10 (Homo sapiens) (UniProt O15520); assay: FGF10 binders on small-molecule microarrays, primary screen, biochemical, small-molecule microarray, 635 nm fluorescence (AID 1102); details: FGF10 binding, fluorescence 635 nm, higher = more signal
[16] = tested on: glycogen synthase kinase-3 (GSK3A per assay name; protocol says GSK3B); assay: GSK3 binders on small-molecule microarrays, primary screen, biochemical, small-molecule microarray, 635 nm fluorescence, GSK3A (AID 1103); details: small-molecule microarray binding, fluorescence 635 nm; higher = more signal; note: the record names both GSK3A and GSK3B
[17] = molecular target: Epidermal growth factor receptor (Homo sapiens) (UniProt P00533); assay: EGFR binders on small-molecule microarrays, primary screen, biochemical, small-molecule microarray, 635 nm fluorescence (AID 1104); details: EGFR binding, higher = more signal;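 note: score merges 667 nm emission intensity with spot signal to noise over triplicate slides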
[18] = molecular target: Follistatin-related protein 3 (Homo sapiens) (UniProt O95633); assay: FSTL3 binders on small-molecule microarrays, primary screen, biochemical, small-molecule microarray, 635 nm fluorescence (AID 1105); details: FSTL3 binding, higher = more signal;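 note: score merges emission near 667 nm and signal to noise per printed spot across three slides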
[19] = molecular target: Dickkopf-related protein 1 (Homo sapiens) (UniProt O94907); assay: DKK1 binders on small-molecule microarrays, primary screen, biochemical, small-molecule microarray, 635 nm fluorescence scan (AID 1106); details: DKK1 binding, higher = more signal;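 note: score merges emission near 667 nm with signal to noise over three replicate slides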
[20] = tested on: Inhibin beta A chain (activin A); assay: INHBA (activin A) binders on microarrays, primary screen, biochemical, small-molecule microarray, 635 nm fluorescence scan (AID 1107); details: small-molecule microarray binding, higher = more signal;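 note: mouse activin A protein probed at 4.33 µg/mL on printed slides; score merges bound-protein fluorescence near 667 nm with spot signal-to-noise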

Sequence of Torsin-1A-interacting protein 2 (Homo sapiens) (Q8NFQ8 whole entry, looked up): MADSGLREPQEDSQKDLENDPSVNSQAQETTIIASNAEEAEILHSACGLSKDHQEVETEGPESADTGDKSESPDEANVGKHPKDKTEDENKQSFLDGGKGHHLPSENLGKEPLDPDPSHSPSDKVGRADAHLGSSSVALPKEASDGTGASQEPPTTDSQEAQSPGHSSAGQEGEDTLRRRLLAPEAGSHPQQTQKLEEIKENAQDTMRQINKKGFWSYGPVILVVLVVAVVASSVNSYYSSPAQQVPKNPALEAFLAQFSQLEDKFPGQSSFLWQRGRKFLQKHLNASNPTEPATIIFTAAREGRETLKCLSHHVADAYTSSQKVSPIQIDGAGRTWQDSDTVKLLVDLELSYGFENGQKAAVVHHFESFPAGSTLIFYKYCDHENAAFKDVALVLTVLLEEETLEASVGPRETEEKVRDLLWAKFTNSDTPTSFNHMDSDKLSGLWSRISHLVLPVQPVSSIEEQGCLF
Sequence of Neurogenic locus notch homolog protein 3 (Homo sapiens) (Q9UM47 whole entry, looked up): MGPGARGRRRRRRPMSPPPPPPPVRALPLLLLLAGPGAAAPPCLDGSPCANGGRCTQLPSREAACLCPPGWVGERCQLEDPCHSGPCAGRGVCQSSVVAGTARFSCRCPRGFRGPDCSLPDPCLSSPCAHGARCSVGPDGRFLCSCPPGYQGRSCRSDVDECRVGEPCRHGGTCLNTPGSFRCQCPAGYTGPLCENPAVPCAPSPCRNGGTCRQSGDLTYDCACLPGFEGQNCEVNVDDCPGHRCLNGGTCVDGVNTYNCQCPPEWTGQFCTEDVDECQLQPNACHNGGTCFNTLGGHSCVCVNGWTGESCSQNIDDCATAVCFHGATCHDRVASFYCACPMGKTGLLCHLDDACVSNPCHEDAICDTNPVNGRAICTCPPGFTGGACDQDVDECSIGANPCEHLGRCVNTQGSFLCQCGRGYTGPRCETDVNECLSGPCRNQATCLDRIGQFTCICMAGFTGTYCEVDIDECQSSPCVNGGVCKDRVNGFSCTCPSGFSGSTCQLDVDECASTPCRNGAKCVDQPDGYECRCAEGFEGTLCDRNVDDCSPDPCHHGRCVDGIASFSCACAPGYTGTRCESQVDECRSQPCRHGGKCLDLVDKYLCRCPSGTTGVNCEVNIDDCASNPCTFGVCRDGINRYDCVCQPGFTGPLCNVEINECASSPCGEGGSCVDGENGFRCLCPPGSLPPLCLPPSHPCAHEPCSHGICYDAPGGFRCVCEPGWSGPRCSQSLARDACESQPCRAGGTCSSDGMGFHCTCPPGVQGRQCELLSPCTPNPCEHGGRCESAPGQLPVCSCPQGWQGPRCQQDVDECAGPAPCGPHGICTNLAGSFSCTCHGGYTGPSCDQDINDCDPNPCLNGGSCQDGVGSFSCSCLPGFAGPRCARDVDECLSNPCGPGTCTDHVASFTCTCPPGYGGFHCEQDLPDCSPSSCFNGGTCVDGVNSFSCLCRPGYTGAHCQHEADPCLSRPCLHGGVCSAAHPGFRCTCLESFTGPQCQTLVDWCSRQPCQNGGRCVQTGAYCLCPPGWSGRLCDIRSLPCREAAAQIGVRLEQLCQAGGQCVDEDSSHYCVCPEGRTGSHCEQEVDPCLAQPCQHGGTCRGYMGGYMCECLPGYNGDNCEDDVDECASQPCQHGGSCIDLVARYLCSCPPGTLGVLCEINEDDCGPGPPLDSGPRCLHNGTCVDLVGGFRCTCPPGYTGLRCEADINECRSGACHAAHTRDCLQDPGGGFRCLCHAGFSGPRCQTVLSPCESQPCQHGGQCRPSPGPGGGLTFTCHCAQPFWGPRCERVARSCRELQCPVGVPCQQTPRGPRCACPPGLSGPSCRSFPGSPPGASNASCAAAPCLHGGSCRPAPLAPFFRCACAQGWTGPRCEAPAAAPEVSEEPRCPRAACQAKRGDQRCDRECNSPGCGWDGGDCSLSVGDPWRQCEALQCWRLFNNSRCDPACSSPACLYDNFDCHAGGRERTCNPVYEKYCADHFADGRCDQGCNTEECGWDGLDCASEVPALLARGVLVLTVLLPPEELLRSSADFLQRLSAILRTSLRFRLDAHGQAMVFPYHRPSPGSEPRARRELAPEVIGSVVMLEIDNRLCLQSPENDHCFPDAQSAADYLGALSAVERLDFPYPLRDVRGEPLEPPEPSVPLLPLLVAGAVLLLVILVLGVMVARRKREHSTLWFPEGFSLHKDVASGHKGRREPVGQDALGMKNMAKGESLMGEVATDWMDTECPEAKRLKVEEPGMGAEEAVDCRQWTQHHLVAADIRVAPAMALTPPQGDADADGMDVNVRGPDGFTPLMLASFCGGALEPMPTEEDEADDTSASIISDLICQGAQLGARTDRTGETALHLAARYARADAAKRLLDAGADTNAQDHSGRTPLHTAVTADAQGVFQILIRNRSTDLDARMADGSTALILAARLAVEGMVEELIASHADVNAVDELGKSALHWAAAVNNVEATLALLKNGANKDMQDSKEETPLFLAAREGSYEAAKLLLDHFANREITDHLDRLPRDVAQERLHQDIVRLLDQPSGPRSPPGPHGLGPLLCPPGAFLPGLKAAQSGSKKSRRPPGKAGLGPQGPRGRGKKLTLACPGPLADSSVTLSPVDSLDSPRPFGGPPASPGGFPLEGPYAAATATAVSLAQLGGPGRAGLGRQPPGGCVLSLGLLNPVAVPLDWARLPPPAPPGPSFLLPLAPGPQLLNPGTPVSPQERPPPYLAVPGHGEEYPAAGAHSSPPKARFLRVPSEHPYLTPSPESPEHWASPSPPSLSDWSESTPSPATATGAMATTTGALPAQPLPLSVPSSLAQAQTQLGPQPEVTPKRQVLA
Sequence of Dickkopf-related protein 1 (Homo sapiens) (O94907 whole entry, looked up): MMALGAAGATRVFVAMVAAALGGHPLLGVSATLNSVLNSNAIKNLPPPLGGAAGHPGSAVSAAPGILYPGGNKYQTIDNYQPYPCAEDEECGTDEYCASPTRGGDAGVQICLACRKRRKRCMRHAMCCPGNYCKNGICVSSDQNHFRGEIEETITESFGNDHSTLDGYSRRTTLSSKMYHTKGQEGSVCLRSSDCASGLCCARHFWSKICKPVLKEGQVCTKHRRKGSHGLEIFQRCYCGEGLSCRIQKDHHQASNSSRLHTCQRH
Sequence of Fibroblast growth factor 10 (Homo sapiens) (O15520 whole entry, looked up): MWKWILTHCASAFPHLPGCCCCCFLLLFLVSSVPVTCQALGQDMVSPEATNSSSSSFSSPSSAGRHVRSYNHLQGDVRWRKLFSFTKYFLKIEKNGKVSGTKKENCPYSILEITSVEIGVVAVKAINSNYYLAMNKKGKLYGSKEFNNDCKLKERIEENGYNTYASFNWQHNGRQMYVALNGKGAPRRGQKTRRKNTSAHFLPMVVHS
Sequence of Follistatin-related protein 3 (Homo sapiens) (O95633 whole entry, looked up): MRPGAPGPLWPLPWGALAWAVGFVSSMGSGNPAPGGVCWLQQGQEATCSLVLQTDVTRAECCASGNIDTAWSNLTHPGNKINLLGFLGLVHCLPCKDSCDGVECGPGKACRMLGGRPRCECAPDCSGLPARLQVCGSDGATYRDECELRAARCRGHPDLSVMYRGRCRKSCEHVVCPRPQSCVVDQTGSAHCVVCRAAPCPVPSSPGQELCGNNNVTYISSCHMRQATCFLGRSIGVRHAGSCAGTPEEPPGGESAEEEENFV
Sequence of Epidermal growth factor receptor (Homo sapiens) (P00533 whole entry, looked up): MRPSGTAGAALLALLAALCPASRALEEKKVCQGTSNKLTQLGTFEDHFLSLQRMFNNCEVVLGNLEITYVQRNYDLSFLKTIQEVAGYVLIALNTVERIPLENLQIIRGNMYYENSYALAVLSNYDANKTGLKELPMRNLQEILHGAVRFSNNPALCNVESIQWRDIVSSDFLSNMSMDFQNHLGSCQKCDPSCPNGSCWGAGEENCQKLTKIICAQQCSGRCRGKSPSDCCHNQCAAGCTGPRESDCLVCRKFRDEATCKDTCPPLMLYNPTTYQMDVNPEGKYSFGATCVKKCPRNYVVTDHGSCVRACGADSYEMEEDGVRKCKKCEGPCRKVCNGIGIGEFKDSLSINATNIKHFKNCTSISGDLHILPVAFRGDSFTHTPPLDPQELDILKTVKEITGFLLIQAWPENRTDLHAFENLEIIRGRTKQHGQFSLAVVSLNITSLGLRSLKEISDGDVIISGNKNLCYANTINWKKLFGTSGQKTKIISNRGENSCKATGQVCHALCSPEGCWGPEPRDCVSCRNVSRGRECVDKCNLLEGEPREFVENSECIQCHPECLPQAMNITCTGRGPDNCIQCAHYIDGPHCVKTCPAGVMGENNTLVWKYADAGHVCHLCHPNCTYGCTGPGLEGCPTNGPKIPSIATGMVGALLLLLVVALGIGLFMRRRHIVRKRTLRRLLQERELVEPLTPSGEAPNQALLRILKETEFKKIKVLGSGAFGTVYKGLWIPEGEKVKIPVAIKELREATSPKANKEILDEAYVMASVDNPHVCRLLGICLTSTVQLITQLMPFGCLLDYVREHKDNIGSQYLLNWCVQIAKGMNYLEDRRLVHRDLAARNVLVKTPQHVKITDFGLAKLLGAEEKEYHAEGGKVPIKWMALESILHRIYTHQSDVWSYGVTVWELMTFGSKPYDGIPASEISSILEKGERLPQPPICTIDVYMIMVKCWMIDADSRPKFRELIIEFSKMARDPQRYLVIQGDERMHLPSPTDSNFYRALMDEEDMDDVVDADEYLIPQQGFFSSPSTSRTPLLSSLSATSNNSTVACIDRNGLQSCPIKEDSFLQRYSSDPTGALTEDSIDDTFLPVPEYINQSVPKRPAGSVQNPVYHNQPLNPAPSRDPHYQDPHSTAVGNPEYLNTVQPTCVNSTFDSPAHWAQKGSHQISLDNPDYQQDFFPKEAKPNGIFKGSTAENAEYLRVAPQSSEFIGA

For `Cc1ccc(S(=O)(=O)N[C@H]2COC(=O)[C@@H](Cc3ccccc3)NC(=O)[C@@H](C)COC(=O)CC=C[C@@H]2C)cc1`, the composite z-score [1] was -0.0829 and 1.56, the z-score [2] was -0.248 (inactive) and -0.666 (inactive) and the z-score [3] was 0.209 (inactive) and 0.195 (inactive). For the same molecule, the z-score [4] was -0.342 (inactive) and -0.348 (inactive), the composite z-score [5] was -0.872 and 0.969 and the z-score [6] was 0.205 (inactive) and 0.134 (inactive). The composite z-score [7] was -0.212 and -0.0726, the composite z-score [8] was 0.3 and 0.541 and the composite z-score [9] was -0.587 and 0.629. The composite z-score [10] was -0.0952 and -0.0661, the composite z-score [11] was -0.218 and 0.304 and the composite z-score [12] was -0.483 and -0.332. For the same molecule, the composite z-score [13] was -0.803 and -0.645, the z-score [14] was 0.565 (inactive) and -0.0193 (inactive) and the composite z-score [15] was 0.117 and 0.435. For the same molecule, the composite z-score [16] was -0.0808 and -0.0049, the composite z-score [17] was 0.513 and 0.282 and the composite z-score [18] was 0.87 and 0.533. The composite z-score [19] was 0.871 and 0.895 and the composite z-score [20] was 0.657 and 0.0736.
With `CCOC(=O)C[C@H]1[C@H](OC(=O)c2ccccc2-c2ccccc2)[C@@H](NC(=O)Cc2ccc(OC)cc2)c2cc(OCCCO)ccc2N1C(=O)Cc1ccc(OC)cc1` the composite z-score [1] was 0.407 and -0.949, the z-score [2] was -0.0142 (inactive) and -0.0701 (inactive) and the z-score [3] was -0.572 (inactive) and 0.18 (inactive). For the same molecule, the z-score [4] was 0.843 (inactive) and 0.39 (inactive), the composite z-score [5] was 1.46 and -0.199 and the z-score [6] was 2.39 (inactive) and -0.335 (inactive). For the same molecule, the composite z-score [7] was 0.139 and -0.176, the composite z-score [8] was 0.0766 and -0.182 and the composite z-score [9] was 0.784 and -0.204. For the same molecule, the composite z-score [10] was 0.0084 and -0.142, the composite z-score [11] was 0.463 and -0.568 and the composite z-score [12] was 0.659 and -0.038. For the same molecule, the composite z-score [13] was 0.675 and 0.58, the z-score [14] was -1.05 (inactive) and -0.311 (inactive) and the composite z-score [15] was 0.57 and -0.0746. The composite z-score [16] was 0.348 and -0.607, the composite z-score [17] was -0.111 and -0.847 and the composite z-score [18] was 0.223 and -0.624. For the same molecule, the composite z-score [19] was -0.215 and -0.331 and the composite z-score [20] was 0.29 and 0.764.
For `C=C[C@@H](OC)[C@H](O)c1ccc(OC)c(O)c1`, the composite z-score [1] was 0.852 and -0.645, the z-score [2] was -0.722 (inactive) and -0.94 (inactive) and the z-score [3] was -0.322 (inactive) and -0.469 (inactive). The z-score [4] was -0.116 (inactive) and -0.423 (inactive), the composite z-score [5] was -0.1 and -0.81 and the z-score [6] was 0.77 (inactive) and 1.76 (inactive). The composite z-score [7] was -0.17 and -0.109, the composite z-score [8] was 0.941 and 0.0939 and the composite z-score [9] was -0.233 and -1.14. The composite z-score [10] was -0.277 and -0.33, the composite z-score [11] was -1.12 and 0.402 and the composite z-score [12] was -0.42 and -0.521. For the same molecule, the composite z-score [13] was -0.6 and -0.0832, the z-score [14] was -0.984 (inactive) and -1.14 (inactive) and the composite z-score [15] was 0.146 and -0.514. For the same molecule, the composite z-score [16] was -0.374 and -0.669, the composite z-score [17] was 0.526 and -1.08 and the composite z-score [18] was 0.878 and -0.9. For the same molecule, the composite z-score [19] was 0.131 and -0.539 and the composite z-score [20] was 1.27 and -0.492.
For `CO[C@H]1COC(=O)[C@H](C)NC(=O)CC=C[C@@H](C)[C@H](OC)COC(=O)CC=C[C@@H]1C`, the composite z-score [1] was 1.4, the z-score [2] was 1.17 (inactive) and the z-score [3] was 0.306 (inactive). The z-score [4] was 1.13 (inactive), the composite z-score [5] was -0.247 and the z-score [6] was 1.3 (inactive). For the same molecule, the composite z-score [7] was -0.235, the composite z-score [8] was 1.32 and the composite z-score [9] was 0.164. It also gave a composite z-score [10] of 0.0556, a composite z-score [11] of 0.523 and a composite z-score [12] of -0.785. The composite z-score [13] was -1.62, the z-score [14] was 0.506 (inactive) and the composite z-score [15] was 0.504. For the same molecule, the composite z-score [16] was 1.04, the composite z-score [17] was 1.49 and the composite z-score [18] was 1.45. The composite z-score [19] was 1.62 and the composite z-score [20] was 1.68.
